{"source": "PubChem BioAssay (NCATS)", "note": "Several values for one entry are separate records, joined by “and”; a condition that tells them apart may be missing. Equal entries are not always repeated. Inconclusive results are not listed. Activity calls are given as the source filed them. Unless noted, calls follow the shape of the full dose curve. For Potency in this document: potency is read from the fitted curve at half-maximal effect. For activity change % (negative = inhibition) in this document: % is scaled to controls: 0 for no effect and ±100 for the full control effect.", "data": [{"target": "Vitamin D3 receptor (Homo sapiens) (UniProt P11473)", "sequence (P11473 whole entry, looked up)": "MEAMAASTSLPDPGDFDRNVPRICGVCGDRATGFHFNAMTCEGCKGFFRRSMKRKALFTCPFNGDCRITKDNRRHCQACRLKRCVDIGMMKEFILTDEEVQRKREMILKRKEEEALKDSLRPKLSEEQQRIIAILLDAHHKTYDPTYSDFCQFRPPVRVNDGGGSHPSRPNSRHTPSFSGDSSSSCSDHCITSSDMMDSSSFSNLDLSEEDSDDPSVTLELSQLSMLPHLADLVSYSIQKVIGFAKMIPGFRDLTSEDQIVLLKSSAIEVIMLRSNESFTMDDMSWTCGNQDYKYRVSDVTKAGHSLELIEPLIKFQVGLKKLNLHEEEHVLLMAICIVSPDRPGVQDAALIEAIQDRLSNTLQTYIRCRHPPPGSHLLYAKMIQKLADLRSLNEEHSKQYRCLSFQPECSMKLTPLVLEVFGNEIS", "assay": "qHTS assay for small molecule agonists of vitamin D receptor signaling (AID 588543);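 also: 0% = DMSO basal and 100% = reference agonist control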", "conditions": "HEK293T VDR-UAS-bla, beta-lactamase ratio, 16 h; series mostly up to 76.8 µM; activation: at the top concentration", "summary_of_the_method": "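Measured: β-lactamase reporter activity (CCF4, 405 nm excitation, 460/530 nm emission) in HEK293T VDR-UAS-bla cells after 16 h compound exposure at 37 °C. Normalization against 50 nM 1α,25-dihydroxyvitamin D3 and DMSO; Hill-fit EC50.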", "values": [{"smiles": "CC/C(=N\\OC/C=C/Cl)C1=C(O)CC(C2CCOCC2)CC1=O", "note": "(centres undefined)", "activation": "1.4% (inactive)"}, {"smiles": "COc1cc(OC)nc(Sc2cccc(Cl)c2C(=O)O)n1", "activation": "2.32% (inactive)"}, {"smiles": "CCOP(=O)(OCC)Oc1nc(Cl)c(Cl)cc1Cl", "activation": "3.86% (inactive)"}, {"smiles": "CC1(C)[C@@H](C=C(Cl)Cl)[C@@H]1C(=O)OCc1cccc(Oc2ccccc2)c1", "activation": "4.81% (inactive)"}, {"smiles": "c1ccc2c(c1)oc1ccccc12", "activation": "-0.233% (inactive)"}, {"smiles": "CC(C)(C)OOC(C)(C)CCC(C)(C)OOC(C)(C)C", "activation": "2.56% (inactive)"}, {"smiles": "OC(c1ccc(Cl)cc1)(c1cncnc1)c1ccccc1Cl", "note": "(centres undefined)", "activation": "-7.23% (inactive)"}, {"smiles": "CC1(C)C(C=C(Cl)Cl)[C@H]1C(=O)OCc1cccc(Oc2ccccc2)c1", "note": "(some centres undefined)", "activation": "3.16% (inactive)"}, {"smiles": "CNC(=O)O/N=C(\\C)SC", "activation": "-3.02% (inactive)"}, {"smiles": "CCc1cnc(C2=NC(C)(C(C)C)C(=O)N2)c(C(=O)O)c1", "note": "(centres undefined)", "activation": "4.21% (inactive)"}, {"smiles": "O=C1C(Cl)=C(Cl)C(=O)c2ccccc21", "activation": "18.1% (inactive)"}]}, {"system": "not listed separately", "assay": "qHTS assay for small molecule agonists of retinoid X receptor alpha signaling (AID 588544); also: potency is read from the fitted curve at half-maximal effect;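 as to activation: 0% = DMSO basal wells and 100% = reference agonist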", "conditions": "HEK293T RXRa-UAS-bla, beta-lactamase reporter, 18 h; 530 nm emission", "units": {"max response": "%"}, "values": [{"smiles": "CC/C(=N\\OC/C=C/Cl)C1=C(O)CC(C2CCOCC2)CC1=O", "note": "(centres undefined)", "max response": -4.82}, {"smiles": "COc1cc(OC)nc(Sc2cccc(Cl)c2C(=O)O)n1", "max response": -16.4}, {"smiles": "ClC1=C(Cl)C2(Cl)C3C4OC4C(Cl)C3C1(Cl)C2(Cl)Cl", "note": "(centres undefined)", "max response": 2.4}, {"smiles": "c1ccc2c(c1)oc1ccccc12", "max response": -6.25}, {"smiles": "N#Cc1c[nH]cc1-c1cccc2c1OC(F)(F)O2", "max response": -13.3}, {"smiles": "CC(C)(C)OOC(C)(C)CCC(C)(C)OOC(C)(C)C", "max response": -2.41}, {"smiles": "CC1(C)C(C=C(Cl)Cl)[C@H]1C(=O)OCc1cccc(Oc2ccccc2)c1", "note": "(some centres undefined)", "max response": -6.06}, {"smiles": "CNC(=O)O/N=C(\\C)SC", "max response": -25.7}, {"smiles": "CCc1cnc(C2=NC(C)(C(C)C)C(=O)N2)c(C(=O)O)c1", "note": "(centres undefined)", "max response": -15.1}]}, {"target": "Retinoic acid receptor RXR-alpha (Homo sapiens) (UniProt P19793)", "sequence (P19793 whole entry, looked up)": "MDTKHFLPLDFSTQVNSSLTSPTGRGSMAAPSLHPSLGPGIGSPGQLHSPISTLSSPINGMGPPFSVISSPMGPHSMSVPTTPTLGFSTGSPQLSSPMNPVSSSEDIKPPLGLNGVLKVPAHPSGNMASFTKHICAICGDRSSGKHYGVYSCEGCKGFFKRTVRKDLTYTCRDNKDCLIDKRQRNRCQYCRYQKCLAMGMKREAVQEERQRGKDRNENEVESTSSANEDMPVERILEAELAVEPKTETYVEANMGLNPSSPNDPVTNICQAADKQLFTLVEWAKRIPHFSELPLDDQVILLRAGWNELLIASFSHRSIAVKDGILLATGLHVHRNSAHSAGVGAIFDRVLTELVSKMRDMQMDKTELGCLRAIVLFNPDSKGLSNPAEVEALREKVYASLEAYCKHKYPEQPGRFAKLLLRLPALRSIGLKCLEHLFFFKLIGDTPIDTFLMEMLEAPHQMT", "assay": "qHTS assay for small molecule agonists of retinoid X receptor alpha signaling (AID 588544)", "conditions": "HEK293T RXRa-UAS-bla, beta-lactamase reporter, 18 h; series mostly up to 76.7 µM; activation: at the top concentration", "values": [{"smiles": "CC/C(=N\\OC/C=C/Cl)C1=C(O)CC(C2CCOCC2)CC1=O", "note": "(centres undefined)", "activation": "9.64% (inactive)"}, {"smiles": "S=C(S)NCCNC(=S)S", "activation": "-27.1% (inactive)"}, {"smiles": "COc1cc(OC)nc(Sc2cccc(Cl)c2C(=O)O)n1", "activation": "6.61% (inactive)"}, {"smiles": "ClC1=C(Cl)C2(Cl)C3C4OC4C(Cl)C3C1(Cl)C2(Cl)Cl", "note": "(centres undefined)", "activation": "-22.5% (inactive)"}, {"smiles": "c1ccc2c(c1)oc1ccccc12", "activation": "20.5% (inactive)"}, {"smiles": "N#Cc1c[nH]cc1-c1cccc2c1OC(F)(F)O2", "Potency": "2.24 µM (active)"}, {"smiles": "CC(C)(C)OOC(C)(C)CCC(C)(C)OOC(C)(C)C", "activation": "-7.5% (inactive)"}, {"smiles": "CC1(C)C(C=C(Cl)Cl)[C@H]1C(=O)OCc1cccc(Oc2ccccc2)c1", "note": "(some centres undefined)", "activation": "-12.5% (inactive)"}, {"smiles": "CNC(=O)O/N=C(\\C)SC", "activation": "8.04% (inactive)"}, {"smiles": "CCc1cnc(C2=NC(C)(C(C)C)C(=O)N2)c(C(=O)O)c1", "note": "(centres undefined)", "activation": "12.5% (inactive)"}]}, {"target": "Thyroid hormone receptor beta (Homo sapiens) (UniProt P10828)", "sequence (P10828 whole entry, looked up)": "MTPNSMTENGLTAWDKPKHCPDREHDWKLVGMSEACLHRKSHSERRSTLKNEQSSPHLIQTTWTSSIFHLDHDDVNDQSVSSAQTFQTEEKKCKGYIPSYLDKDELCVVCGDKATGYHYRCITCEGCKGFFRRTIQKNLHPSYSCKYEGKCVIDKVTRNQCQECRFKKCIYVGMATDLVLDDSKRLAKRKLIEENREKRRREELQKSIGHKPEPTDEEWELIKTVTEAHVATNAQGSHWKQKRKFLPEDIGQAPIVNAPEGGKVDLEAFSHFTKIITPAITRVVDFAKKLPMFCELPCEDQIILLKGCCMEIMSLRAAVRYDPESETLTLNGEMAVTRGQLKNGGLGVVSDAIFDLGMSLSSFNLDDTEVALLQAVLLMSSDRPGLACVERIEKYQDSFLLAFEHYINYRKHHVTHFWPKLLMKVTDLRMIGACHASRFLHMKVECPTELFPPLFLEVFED", "assay": "qHTS assay for small molecule agonists of thyroid hormone receptor beta signaling (AID 588545)", "conditions": "TR-UAS-bla GripTite HEK 293, beta-lactamase ratio, agonist mode, 18 h; series mostly up to 76.7 µM; activation: at the top concentration", "summary_of_the_method": "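HEK 293 TR-UAS-bla; agonist mode; 18 hrs, 37 C; CCF4, ex 405/em 460 and 530 nm; norm. T3 10 nM = 100%, DMSO = 0%; Hill fit → EC50, efficacy.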", "values": [{"smiles": "CC/C(=N\\OC/C=C/Cl)C1=C(O)CC(C2CCOCC2)CC1=O", "note": "(centres undefined)", "activation": "0.527% (inactive)"}, {"smiles": "COc1cc(OC)nc(Sc2cccc(Cl)c2C(=O)O)n1", "activation": "12.8% (inactive)"}, {"smiles": "CCOP(=O)(OCC)Oc1nc(Cl)c(Cl)cc1Cl", "activation": "0.0583% (inactive)"}, {"smiles": "CC1(C)[C@@H](C=C(Cl)Cl)[C@@H]1C(=O)OCc1cccc(Oc2ccccc2)c1", "activation": "-7.39% (inactive)"}, {"smiles": "ClC1=C(Cl)C2(Cl)C3C4OC4C(Cl)C3C1(Cl)C2(Cl)Cl", "note": "(centres undefined)", "activation": "-4.76% (inactive)"}, {"smiles": "c1ccc2c(c1)oc1ccccc12", "activation": "-3.24% (inactive)"}, {"smiles": "C1CC[CH]([Sn]([CH]2CCCCC2)[CH]2CCCCC2)CC1", "activation": "0.672% (inactive)"}, {"smiles": "N#Cc1c[nH]cc1-c1cccc2c1OC(F)(F)O2", "activation": "-0.184% (inactive)"}, {"smiles": "CC(C)(C)OOC(C)(C)CCC(C)(C)OOC(C)(C)C", "activation": "2.04% (inactive)"}, {"smiles": "OC(c1ccc(Cl)cc1)(c1cncnc1)c1ccccc1Cl", "note": "(centres undefined)", "activation": "-6.8% (inactive)"}, {"smiles": "CNC(=O)O/N=C(\\C)SC", "activation": "0% (inactive)"}, {"smiles": "CCc1cnc(C2=NC(C)(C(C)C)C(=O)N2)c(C(=O)O)c1", "note": "(centres undefined)", "activation": "-3.41% (inactive)"}]}, {"system": "not listed separately", "assay": "qHTS assay for small molecule antagonists of retinoid X receptor alpha signaling (AID 588546; active = well fitted inhibition curve with a large enough effect in the signal ratio, with a control signal flat, not every such curve was filed as active; the % refers to the signal ratio; also: % is scaled to controls: 0 for no effect and ±100 for the full control effect)", "conditions": "HEK293T RXRa-UAS-bla, beta-lactamase ratio, antagonist mode; measured here: W530 green channel, cytotoxicity proxy", "summary_of_the_method": "(§1)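 Beta-lactamase reporter inhibition, read as CCF4 fluorescence ratio (ex 405, em 460/530 nm) after 2 h at RT. HEK293T UAS-bla cells, 2500/well, were stimulated with 9-cis-RA at 500 or 100 nM final alongside test compound for 18 h at 37 C.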", "units": {"max response": "%"}, "values": [{"smiles": "CC/C(=N\\OC/C=C/Cl)C1=C(O)CC(C2CCOCC2)CC1=O", "note": "(centres undefined)", "max response": 0.449}, {"smiles": "COc1cc(OC)nc(Sc2cccc(Cl)c2C(=O)O)n1", "max response": -2.85}, {"smiles": "ClC1=C(Cl)C2(Cl)C3C4OC4C(Cl)C3C1(Cl)C2(Cl)Cl", "note": "(centres undefined)", "max response": -11.3}, {"smiles": "c1ccc2c(c1)oc1ccccc12", "max response": -9.11}, {"smiles": "CC(C)(C)OOC(C)(C)CCC(C)(C)OOC(C)(C)C", "max response": -4.8}, {"smiles": "OC(c1ccc(Cl)cc1)(c1cncnc1)c1ccccc1Cl", "note": "(centres undefined)", "max response": 8.06}, {"smiles": "CNC(=O)O/N=C(\\C)SC", "max response": -3.33}]}, {"target": "Retinoic acid receptor RXR-alpha (Homo sapiens) (UniProt P19793)", "assay": "qHTS assay for small molecule antagonists of retinoid X receptor alpha signaling (AID 588546)", "conditions": "HEK293T RXRa-UAS-bla, beta-lactamase ratio, antagonist mode", "summary_of_the_method": "as §1", "values": [{"smiles": "CC/C(=N\\OC/C=C/Cl)C1=C(O)CC(C2CCOCC2)CC1=O", "note": "(centres undefined)", "max response": "3.36% (inactive)"}, {"smiles": "COc1cc(OC)nc(Sc2cccc(Cl)c2C(=O)O)n1", "max response": "-5.7% (inactive)"}, {"smiles": "ClC1=C(Cl)C2(Cl)C3C4OC4C(Cl)C3C1(Cl)C2(Cl)Cl", "note": "(centres undefined)", "max response": "-6.75% (inactive)"}, {"smiles": "c1ccc2c(c1)oc1ccccc12", "max response": "10.8% (inactive)"}, {"smiles": "CC(C)(C)OOC(C)(C)CCC(C)(C)OOC(C)(C)C", "max response": "-1.22% (inactive)"}, {"smiles": "OC(c1ccc(Cl)cc1)(c1cncnc1)c1ccccc1Cl", "note": "(centres undefined)", "max response": "-39.6% (inactive)"}, {"smiles": "CNC(=O)O/N=C(\\C)SC", "max response": "8.15% (inactive)"}]}, {"target": "Thyroid hormone receptor beta (Homo sapiens) (UniProt P10828)", "assay": "qHTS assay for small molecule antagonists of thyroid hormone receptor beta signaling (AID 588547; active = well fitted inhibition curve with a large enough effect in the signal ratio, with a control signal flat, not every such curve was filed as active; the % refers to the signal ratio)", "conditions": "TR-UAS-bla HEK293, beta-lactamase ratio, antagonist mode, 18 h", "summary_of_the_method": "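TR-UAS-bla GripTite HEK293 cells in 2% charcoal/dextran FBS medium; compounds 0.59 nM to 92 uM with T3 at 0.4nM final, 18 h at 37 C. Beta-lactamase read by CCF4 fluorescence (460/530 nm); Hill fits gave IC50 and efficacy.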", "values": [{"smiles": "CC/C(=N\\OC/C=C/Cl)C1=C(O)CC(C2CCOCC2)CC1=O", "note": "(centres undefined)", "activity change % (negative = inhibition)": "-7.66% (inactive)"}, {"smiles": "COc1cc(OC)nc(Sc2cccc(Cl)c2C(=O)O)n1", "activity change % (negative = inhibition)": "6.23% (inactive)"}, {"smiles": "OC(c1ccc(Cl)cc1)(c1cncnc1)c1ccccc1Cl", "note": "(centres undefined)", "activity change % (negative = inhibition)": "5.6% (inactive)"}, {"smiles": "CCc1cnc(C2=NC(C)(C(C)C)C(=O)N2)c(C(=O)O)c1", "note": "(centres undefined)", "activity change % (negative = inhibition)": "-0.801% (inactive)"}]}, {"system": "not listed separately", "assay": "qHTS assay for small molecule agonists of the antioxidant response element (ARE) signaling pathway (AID 651741; active = well fitted activation curve with a large enough effect in the signal ratio; the % refers to the signal ratio)", "conditions": "HepG2 ARE-bla reporter, beta-lactamase FRET ratio, 16 h; series mostly up to 96 µM; activation: at the top concentration", "summary_of_the_method": "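HepG2 ARE-bla cells plated at 2,000 cells/well and incubated 5 h at 37 C/5% CO2 received 23 nL compound in DMSO. After 16 h at 37 C, LiveBLAzer B/G FRET substrate was applied for 2 h at room temperature and fluorescence read.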", "values": [{"smiles": "S=C([S-])NCCNC(=S)[S-].[Mn+2]", "Potency": "30.6 µM (active) and 27.3 µM (active)"}, {"smiles": "COc1cc(OC)nc(Sc2cccc(Cl)c2C(=O)O)n1", "activation": "4.1% (inactive)"}, {"smiles": "C1CC[CH]([Sn]([CH]2CCCCC2)[CH]2CCCCC2)CC1", "Potency": "19.3 µM (active)"}, {"smiles": "CNC(=O)O/N=C(\\C)SC", "activation": "1.96% (inactive)"}]}]}
